Screen size: about 360,000 compounds; about 8,200 (2.3%) were called active. Rule as the data show it: active = inhibition above about 27%; inactive = the rest. Only a selection was taken, and actives are over-represented in it overall.
Target: Fructose-bisphosphate aldolase (Mycobacterium tuberculosis (strain ATCC 25618 / H37Rv)) (UniProt P9WQA3)
Experiment: Mtb FBA enzyme inhibitors, primary screen, biochemical, fluorescence, strain H37Rv (AID 588726);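 also: 0% = vehicle and 100% = reference inhibitor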
Conditions: purified M. tuberculosis FBA, fluorescence read-out, at 1 µM, active compounds read high

Fructose-bisphosphate aldolase (Mycobacterium tuberculosis (strain ATCC 25618 / H37Rv)), sequence (P9WQA3 whole entry, looked up): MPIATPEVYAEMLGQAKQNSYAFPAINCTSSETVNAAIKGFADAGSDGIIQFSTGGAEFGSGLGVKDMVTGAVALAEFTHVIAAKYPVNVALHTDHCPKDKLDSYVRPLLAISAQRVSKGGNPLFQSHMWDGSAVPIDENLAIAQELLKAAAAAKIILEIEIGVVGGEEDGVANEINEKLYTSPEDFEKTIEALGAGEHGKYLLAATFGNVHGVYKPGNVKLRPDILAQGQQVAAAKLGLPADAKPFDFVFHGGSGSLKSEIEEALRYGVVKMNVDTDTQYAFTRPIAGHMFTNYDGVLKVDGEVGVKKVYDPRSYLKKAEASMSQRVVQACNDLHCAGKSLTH

SMILES	inhibition
CCN(CCn1cccn1)C(=O)CC1C(=O)NCCN1Cc1cccc(OC)c1OC (stereo not drawn)	0.01% (inactive)
Cc1ccc(Cn2c(=N)c(S(=O)(=O)c3ccc(C)cc3)cc3c(=O)n4ccccc4nc32)cc1	3.69% (inactive)
CCSc1nnc(-c2cc3c(s2)-c2ccccc2CC3)o1	61.2% (active)
CCN(C(=O)COC(=O)C1CCN(S(=O)(=O)c2ccc(C)c(C)c2)CC1)C1CCS(=O)(=O)C1 (stereo not drawn)	4.31% (inactive)
CC1(C)CC2CC(C)(CN2c2ncnc3ccc(Br)cc23)C1 (stereo not drawn)	6.02% (inactive)
COC(=O)C1=CN(C)C=C(C(=O)OC)C1c1ccc(Cl)cc1Cl	12.4% (inactive)
Cc1cccn2c(=O)c3cc(C(=O)NCCN4CCOCC4)c(=N)n(Cc4cccnc4)c3nc12	131% (active)
CCOC(=O)Cc1ncccc1C(=O)Nc1ccc(OC)cc1	-0.27% (inactive)
COC(=O)C1=C(C)N(C)C(=S)NC1c1cc(OC)ccc1OC (stereo not drawn)	2.6% (inactive)
CN(C)CCCNC(=O)c1ccc2[nH]c3ccccc3c2c1	34.9% (active)
C/C(=C\c1ccco1)CN1CCC(N2CCC(C(=O)N3CCOCC3)CC2)CC1	-2.26% (inactive)
CN(C(=O)CSc1nnnn1-c1ccccc1)C1CCCCC1	5.06% (inactive)
Oc1ccc(C2Nc3cccc4cccc(c34)N2)cc1	-2.34% (inactive)
Cc1nc(SCC(=O)N2CCc3ccccc3C2)c2c(C)c(C)sc2n1	0.74% (inactive)
Cc1ccc(NC(=O)c2cccnc2C(=O)Nc2ccc(C)cc2)cc1	4.35% (inactive)
CC(=O)N1CC[n+]2c(-c3ccc([N+](=O)[O-])cc3)csc21	-3.76% (inactive)
Cc1c(C(=O)Nc2cccc(Cl)c2)cn2c(nc3ccccc32)c1C#N	-0.2% (inactive)
COc1ccccc1-c1sc2ccccc2c1C#CC1(O)CCCCC1	6.51% (inactive)
COc1ccc(-c2cc(C(=O)NCCCN3CCOCC3)no2)cc1	3.9% (inactive)
Cc1ccc(S(=O)(=O)n2oc(=O)c(C3CCCCC3)c2N)cc1	-0.6% (inactive)
OC[C@@H]1CN(Cc2ccc3c(c2)OCO3)C[C@H](n2cnc3c(NCc4ccco4)ncnc32)O1	0.71% (inactive)
CCN(CC(=O)Nc1c(F)cccc1F)C(=O)c1cnc(C)cn1	2.56% (inactive)
COC(=O)NNC(=O)C1CCC(C)CC1 (stereo not drawn)	1.9% (inactive)
CCCc1cc(=O)n2[nH]c(C)c(-c3ccc(Cl)cc3)c2n1	27.5% (active)
O=S(=O)(c1ccc(F)cc1)N1CCN(C(=S)NC2CCCC2)CC1	0.47% (inactive)

SMILES	inhibition
C=CCNC(=O)c1ccc2c3n(nc2c1)-c1ccc(C)cc1CO3	46.8% (active)
CCOC(=O)COc1ccc(Cl)cc1C1NC(=O)NC(C)=C1C(C)=O (stereo not drawn)	0.97% (inactive)
COc1cccc(NC(=O)CN(C)CC(=O)Nc2ccc3c(c2)CCC3)c1	55.8% (active)
CCN(C(=O)C1CCCN(c2nc(-c3ccc(OC)cc3)no2)C1)c1ccc(OC)cc1 (stereo not drawn)	-2.44% (inactive)
CC(C)c1ccc(Nc2nnc(SCC(=O)c3nnc(-c4ccccc4)o3)s2)cc1	-2.05% (inactive)
COc1cccc(-c2sc3ccc(OC)cc3c2-c2ccc(OCCN3CCCCC3)cc2)c1	0.81% (inactive)
CC(=O)Nc1ccc(Nc2ncnc3c2nnn3Cc2ccccc2Cl)cc1	2.68% (inactive)
CN(Cc1ccccc1)C(=O)CCNC(=O)Cn1cnc2ccccc2c1=O	5.26% (inactive)
C=CCn1cc(-c2cccc(C(F)(F)F)c2)cc(C#N)c1=O	47.4% (active)
O=C(COc1ccc2ccc(=O)oc2c1)NCC(O)c1ccccc1 (stereo not drawn)	15.9% (inactive)
O=C1CCC(=O)N1CCOP1(=O)COc2ccccc2OC1	3.44% (inactive)
CN(C(=O)COc1nnc(-c2cccs2)c(-c2cccs2)n1)c1ccccc1	3.91% (inactive)
CCN(CC(=O)Nc1c(F)cccc1F)C(=O)c1ccc(-c2ccc(C(C)=O)cc2)o1	142% (active)
CC(C)C(c1nnnn1C(C)(C)C)N1CCN(Cc2cccnc2)CC1 (stereo not drawn)	0.62% (inactive)
O=C(CCC1CCN(C(=O)c2cccc(Cl)c2F)CC1)Nc1ccccc1	-0.26% (inactive)
CCN(CC(=O)Nc1c(F)cccc1F)C(=O)c1ccc(-c2ccccc2)cc1	1% (inactive)
NNc1cccc(C=Cc2ccccc2)cc1=O	21.6% (inactive)
CC(C)NS(=O)(=O)c1ccc(CCC(=O)N2CCOCC2)cc1	0.26% (inactive)
CCN(CC)c1ccc([N+](=O)[O-])cc1C(=O)O	-17.9% (inactive)
CCNC(=S)N(CCN(CC)CC)Cc1cc2cc3c(cc2[nH]c1=O)OCO3	32.3% (active)
Cc1cc(C)c2nc(-c3ccco3)cc(C(=O)O)c2c1	105% (active)
CN(CC(=O)Nc1ccccc1C(F)(F)F)C(=O)Cc1ccccc1F	-1.8% (inactive)
c1ccc2c(-c3nn4nnnc4c4ccccc34)cccc2c1	1.01% (inactive)
O=C(O)C(=Cc1ccccc1[N+](=O)[O-])c1ccccc1	3.82% (inactive)
Cc1ccc(-c2nn(-c3cccc(F)c3)cc2CNCCc2ccncc2)o1	3.67% (inactive)

SMILES	inhibition
COc1ccc(CNC(=O)CN(C(=O)c2csnn2)c2cnc3ccccc3c2)cc1	3.6% (inactive)
COC(=O)c1ccccc1NC(=O)C1CC(=O)N(c2ccc(OC)cc2)C1 (stereo not drawn)	2.12% (inactive)
Cc1ccc(C)c(C(O)c2ncc(-c3cccc4ccccc34)[nH]2)c1 (stereo not drawn)	23.2% (inactive)
COc1cccc(Cn2cnc3c([N+](=O)[O-])c(C)c(C)cc32)c1	-3.25% (inactive)
COc1ccccc1C(=O)Nc1ccc(OCC(=O)N2CCCCC2)cc1	42.3% (active)
O=C(CCc1ccccc1)Nc1cccc(-c2nnc(-c3ccco3)o2)c1	26.9% (active)
Cc1ccc(NS(=O)(=O)c2cccs2)cc1S(=O)(=O)N1CCCCCC1	-1.86% (inactive)
C=CC(=O)Nc1ccc(Nc2ccnc(Nc3ccc(N4CCN(C)CC4)cc3)n2)cc1	3.07% (inactive)
C=CCOc1c2ccc(C(=O)N(CC)c3ccc(OC)cc3)cc2nn1C	17.6% (inactive)
O=C(N/N=C/c1cccc([N+](=O)[O-])c1)C1CC(=O)N(c2ccc(Br)cc2)C1 (stereo not drawn)	2.78% (inactive)
CCOCCc1c(O)nc(SCC(=O)NCc2ccco2)[nH]c1=O	2.42% (inactive)
Cc1ccccc1CCN(CC(=O)NC1CCCCC1)C(=O)c1csnn1	-2.02% (inactive)
CCCCCn1c(=O)[nH]c2cc(C(=O)NCCCN3CCCCC3C)ccc2c1=O (stereo not drawn)	114% (active)
Cc1nc(-c2ccc(Cl)cc2)sc1C1(C)CC(c2ccc(Br)cc2)=NO1 (stereo not drawn)	-1.45% (inactive)
O=C(NC1CCCC1)C(c1ccccn1)N(C(=O)c1csnn1)C1CCCC1 (stereo not drawn)	2.16% (inactive)
Cc1ccc(NC2(C#N)C(=O)Nc3ccccc32)cc1 (stereo not drawn)	-3.14% (inactive)
COc1ccc(-c2csc3nc(-c4ccccc4F)oc(=O)c23)cc1OC	2.27% (inactive)
C=C(C)Cn1c(C)cc(C)c(S(=O)(=O)c2ccccc2C)c1=O	-0.53% (inactive)
O=C1CC2(CCCCC2)Oc2ccc(OCC(=O)N3CCOCC3)cc21	49.5% (active)
CCNC(=S)Nc1ccc2c(c1)c(=O)n(C)n2Cc1ccc(Cl)cc1	59.7% (active)
Cc1ccccc1NC(=O)COc1cccc2c1CCNC2=O	0.77% (inactive)
CCCCN1CC(COc2ccccc2)Oc2cccc(F)c2S1(=O)=O (stereo not drawn)	-2.92% (inactive)
COC(=O)c1sc(N)c(C(=O)OC)c1COC(=O)CNS(=O)(=O)c1ccc(C)cc1	1.77% (inactive)
CN(CCOc1ccccc1)C(=O)c1cc(-c2ccco2)nc2ccccc12	29.6% (active)
CCOC(=O)CNC(=O)CN1C(=O)CCSc2ccccc21	0.13% (inactive)

SMILES	inhibition
Cc1cccc(C(=O)C(O)(c2ccccc2)C2CCCCC2=O)c1 (stereo not drawn)	3.06% (inactive)
Cc1ccccc1N1CCN(CCCN2C(=O)C3CCCCN3C2=O)CC1 (stereo not drawn)	0.31% (inactive)
COC(=O)C1NN=C(C(=O)c2ccc(Br)cc2)C1c1cccc(Br)c1 (stereo not drawn)	-2.34% (inactive)
CCCCCCCCCCCCN1[C@@H](CC(C)=O)c2cc(F)cc(F)c2S1(=O)=O	-2.16% (inactive)
COc1cccc(NC(=O)c2cc(S(=O)(=O)N3CCc4ccccc43)cn2C)c1	-0.54% (inactive)
O=C(c1ccccc1)c1cc(-c2ccccn2)c(N2CCOCC2)s1	-4.69% (inactive)
COC(=O)c1ccc(C2C(Oc3ccccc3C)C(=O)N2CCc2ccc(OC)c(OC)c2)cc1 (stereo not drawn)	-0.68% (inactive)
O=C(CSc1nc(-c2ccccc2)cs1)Nc1cccc([N+](=O)[O-])c1	0.01% (inactive)
Cc1cc(C(C)(C)C)oc1C(=O)N(CC(=O)NC1CCCC1)Cc1ccc(Cl)cc1	3.61% (inactive)
CCC1CCCCN1C(=O)CSc1nc2c(c(=O)n1C)SC(C)C2 (stereo not drawn)	-1.89% (inactive)
COc1ccc(CNC(=O)COc2ccccc2C(=O)c2cnn(-c3ccccc3)c2)cc1OC	6.29% (inactive)
Cc1[nH]nc(-c2ccc(OCc3cnn(-c4ccccc4)c3)cc2O)c1Oc1ccc(Cl)cc1	3.96% (inactive)
COCCNC(=O)c1ccccc1-c1nc(-c2ccccc2Cl)no1	0.39% (inactive)
O=C(NCc1cccc(Cl)c1)C1=CC=CN2CCS(=O)(=O)N=C12	30.5% (active)
COc1ccc(Nc2oc(-c3ccccc3Cl)nc2C#N)cc1	14.5% (inactive)
COCc1cc(=O)[nH]c(SC)n1	2.44% (inactive)
CCOCCCNC(=O)C(NC(=O)c1ccccc1O)c1ccccc1 (stereo not drawn)	43.8% (active)
O=C1NC(c2ccccc2)Oc2ccccc21 (stereo not drawn)	6.04% (inactive)
O=C(Cn1cnc([N+](=O)[O-])n1)NCCc1ccccc1	0.01% (inactive)
CCN(CCn1cccn1)Cc1nc(-c2ccc(C(=O)OC)cc2)no1	0.65% (inactive)
O=C(CCN1C(=O)C2C3CCC(C3)C2C1=O)Nc1ccc(Cl)cc1Cl (stereo not drawn)	3.23% (inactive)
Cc1cnc(C(=O)OCC(=O)N2CCc3ccccc32)cn1	69% (active)
COc1ccc(C(=O)OCC(=O)Nc2ccc3[nH]c(=O)[nH]c3c2)c(OC)c1OC	5.97% (inactive)

From PubChem BioAssay AID588726 (The Scripps Research Institute Molecular Screening Center, 2011)
